Experimental data taken from PubChem BioAssay AID1159580 (chemical genetic matrix, 2015).
Among all 5,500 compounds or so, about 2,000 (36%) were called active. Roughly 18% stayed inconclusive and do not appear here. Rule as the data show it: active = normalized growth mostly below about 0.91 (no sharp cut-off); inconclusive = no clear call, values can overlap the other calls; inactive = mostly above about 0.92. This is one part of the list.

Experiment: chemical genetic growth profiling, strain panel (AID 1159580);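 also: tested at 20 µM; growth read once vehicle control cultures reached saturation at 30 °C; 1 = growth at the plate median or of vehicle wells; lower values mean less growth of the strain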
Conditions: growth OD

Measured: normalized growth

CC1CCC2(OC1)OC1CC3C4CC[C@H]5C[C@@H](O)CC[C@]5(C)C4CC(=O)[C@]3(C)C1C2C (some centres not stated)
inactive: S. cerevisiae deletion strains, locus YJR075W, strain HOC1, active compounds read low 1.01 | S. cerevisiae deletion strains, locus YKL009W, strain mrt4, active compounds read low 0.965 | S. cerevisiae deletion strains, locus YKL068W, active compounds read low 0.992 | S. cerevisiae deletion strains, locus YKL085W, strain MDH1 (second series), active compounds read low 0.989 | S. cerevisiae deletion strains, locus YKL085W, strain MDH1, active compounds read low 0.989 | S. cerevisiae deletion strains, locus YKL160W, strain elf1, active compounds read low 1.01 | S. cerevisiae deletion strains, locus YKL190W, strain CNB1, active compounds read low 1.01 | S. cerevisiae deletion strains, locus YKR001C, strain vps1, active compounds read low 0.98 | S. cerevisiae deletion strains, locus YKR026C, strain gcn3, active compounds read low 1.02 | S. cerevisiae deletion strains, locus YKR091W, strain srl3, active compounds read low 1.01 | S. cerevisiae deletion strains, locus YLL001W, strain dnm1, active compounds read low 0.987 | S. cerevisiae deletion strains, locus YLL026W, active compounds read low 1.01 | S. cerevisiae deletion strains, locus YLL041C, strain sdh2, active compounds read low 1 | S. cerevisiae deletion strains, locus YLR027C, strain aat2, active compounds read low 1 | S. cerevisiae deletion strains, locus YLR039C, strain RIC1, active compounds read low 0.972 | S. cerevisiae deletion strains, locus YLR058C, strain SHM2, active compounds read low 1.01 | S. cerevisiae deletion strains, locus YLR102C, strain apc9, active compounds read low 0.982 | S. cerevisiae deletion strains, locus YLR113W, strain HOG1, active compounds read low 0.97 | S. cerevisiae deletion strains, locus YLR221C, strain rsa3, active compounds read low 0.994 | S. cerevisiae deletion strains, locus YLR258W, strain gsy2, active compounds read low 0.995 | S. cerevisiae deletion strains, locus YLR262C, strain YPT6 (second series), active compounds read low 0.97 | S. cerevisiae deletion strains, locus YLR262C, strain YPT6, active compounds read low 0.993 | S. cerevisiae deletion strains, locus YLR268W, strain sec22, active compounds read low 0.952 | S. cerevisiae deletion strains, locus YLR320W, strain mms22, active compounds read low 0.975 | S. cerevisiae deletion strains, locus YLR330W, strain CHS5, active compounds read low 1.02 | S. cerevisiae deletion strains, locus YLR342W, strain FKS1 (second series), active compounds read low 1.06 | S. cerevisiae deletion strains, locus YLR342W, strain FKS1, active compounds read low 1 | S. cerevisiae deletion strains, locus YLR357W, strain rsc2, active compounds read low 0.992 | S. cerevisiae deletion strains, locus YLR370C, strain arc18, active compounds read low 1.02 | S. cerevisiae deletion strains, locus YLR371W, strain rom2, active compounds read low 0.976 | S. cerevisiae deletion strains, locus YLR384C, strain iki3, active compounds read low 1.02 | S. cerevisiae deletion strains, locus YLR418C, strain cdc73, active compounds read low 0.934 | S. cerevisiae deletion strains, locus YML016C, strain PPZ1, active compounds read low 1.01 | S. cerevisiae deletion strains, locus YML032C, strain rad52, active compounds read low 0.965 | S. cerevisiae deletion strains, locus YML120C, strain ndi1, active compounds read low 1 | S. cerevisiae deletion strains, locus YML124C, strain tub3, active compounds read low 0.981 | S. cerevisiae deletion strains, locus YMR058W, strain fet3, active compounds read low 1.03 | S. cerevisiae deletion strains, locus YMR078C, strain ctf18, active compounds read low 1.01 | S. cerevisiae deletion strains, locus YMR125W, strain sto1, active compounds read low 1.04 | S. cerevisiae deletion strains, locus YMR129W, active compounds read low 1.03 | S. cerevisiae deletion strains, locus YMR205C, strain PFK2, active compounds read low 1 | S. cerevisiae deletion strains, locus YMR223W, strain ubp8, active compounds read low 0.999 | S. cerevisiae deletion strains, locus YMR231W, strain pep5, active compounds read low 1.02 | S. cerevisiae deletion strains, locus YMR263W, strain SAP30, active compounds read low 1.01 | S. cerevisiae deletion strains, locus YMR307W, strain GAS1, active compounds read low 1.01 | S. cerevisiae deletion strains, locus YNL067W, strain RPL9B, active compounds read low 0.991 | S. cerevisiae deletion strains, locus YNL071W, strain lat1, active compounds read low 1.02 | S. cerevisiae deletion strains, locus YNL128W, strain TEP1, active compounds read low 1.01 | S. cerevisiae deletion strains, locus YNL153C, strain GIM3, active compounds read low 0.992 | S. cerevisiae deletion strains, locus YNL183C, strain NPR1, active compounds read low 0.943 | S. cerevisiae deletion strains, locus YNL209W, strain ssb2, active compounds read low 1.01 | S. cerevisiae deletion strains, locus YNL233W, strain BNI4, active compounds read low 0.998 | S. cerevisiae deletion strains, locus YNL248C, strain rpa49, active compounds read low 1.02 | S. cerevisiae deletion strains, locus YNL250W, strain rad50, active compounds read low 0.98 | S. cerevisiae deletion strains, locus YNL271C, strain bni1, active compounds read low 0.979 | S. cerevisiae deletion strains, locus YNL298W, strain CLA4, active compounds read low 0.983 | S. cerevisiae deletion strains, locus YNL307C, strain MCK1, active compounds read low 0.982 | S. cerevisiae deletion strains, locus YNL322C, strain KRE1 (second series), active compounds read low 1.01 | S. cerevisiae deletion strains, locus YNL322C, strain KRE1, active compounds read low 1.01 | S. cerevisiae deletion strains, locus YNR049C, strain mso1, active compounds read low 1 | S. cerevisiae deletion strains, locus YNR052C, strain pop2, active compounds read low 0.982 | S. cerevisiae deletion strains, locus YOL006C, strain TOP1, active compounds read low 1.01 | S. cerevisiae deletion strains, locus YOL012C, strain htz1 0.834 | S. cerevisiae deletion strains, locus YOL147C, strain pex11, active compounds read low 0.993 | S. cerevisiae deletion strains, locus YOR001W, strain rrp6, active compounds read low 0.983 | S. cerevisiae deletion strains, locus YOR061W, strain CKA2, active compounds read low 1.01 | S. cerevisiae deletion strains, locus YOR069W, strain VPS5, active compounds read low 1.01 | S. cerevisiae deletion strains, locus YOR070C, strain gyp1, active compounds read low 1.01 | S. cerevisiae deletion strains, locus YOR080W, strain dia2, active compounds read low 1.04 | S. cerevisiae deletion strains, locus YOR083W, strain WHI5, active compounds read low 0.957 | S. cerevisiae deletion strains, locus YOR106W, strain vam3, active compounds read low 1.02 | S. cerevisiae deletion strains, locus YOR136W, strain idh2, active compounds read low 0.995 | S. cerevisiae deletion strains, locus YOR144C, strain elg1, active compounds read low 0.989 | S. cerevisiae deletion strains, locus YOR184W, strain ser1, active compounds read low 0.96 | S. cerevisiae deletion strains, locus YOR231W, strain MKK1, active compounds read low 0.963 | S. cerevisiae deletion strains, locus YOR265W, strain rbl2, active compounds read low 1.01 | S. cerevisiae deletion strains, locus YOR270C, strain vph1, active compounds read low 1.02 | S. cerevisiae deletion strains, locus YOR290C, strain snf2, active compounds read low 1.03 | S. cerevisiae deletion strains, locus YOR316C, strain cot1, active compounds read low 0.991 | S. cerevisiae deletion strains, locus YPL051W, strain arl3, active compounds read low 1.02 | S. cerevisiae deletion strains, locus YPL055C, strain LGE1, active compounds read low 1.02 | S. cerevisiae deletion strains, locus YPL078C, strain atp4, active compounds read low 1.06 | S. cerevisiae deletion strains, locus YPL106C, strain sse1, active compounds read low 1.02 | S. cerevisiae deletion strains, locus YPL240C, strain hsp82, active compounds read low 1.01 | S. cerevisiae deletion strains, locus YPL241C, strain CIN2, active compounds read low 1.01 | S. cerevisiae deletion strains, locus YPL256C, strain CLN2, active compounds read low 0.963 | S. cerevisiae deletion strains, locus YPR119W, strain clb2, active compounds read low 0.989 | S. cerevisiae deletion strains, locus YPR141C, strain kar3, active compounds read low 0.986 | S. cerevisiae deletion strains, locus YPR163C, strain tif3, active compounds read low 0.98 | S. cerevisiae deletion strains, locus YPR167C, strain met16, active compounds read low 0.99 | S. cerevisiae deletion strains, strain wtn01, active compounds read low 0.96 | S. cerevisiae strains, strain wild type, active compounds read low 1.01
